Screen size: about 4,100 compounds; about 1,600 (39%) were called active. About 25% were inconclusive and are not listed. Calls follow the shape of the dose curve; as a rule, active = well fitted inhibition curve with a large enough effect; inconclusive = small, poorly fitted or top-dose-only effect; inactive = no such curve, though single readings can be large or run the other way. The list shows a part of the results.
Assay: qHTS Validation assay for Inhibitors of Plasmodium falciparum Dd2 growth in vitro; also: nearly all actives have a fitted effect of over 70% in size
Details: P. falciparum Dd2 in RBCs, SYBR Green growth, 72 h; series mostly up to 28.7 µM
Procedure, shortened: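 P. falciparum Dd2-infected red blood cells (2.5% hematocrit, 0.3% parasitemia) grown 72 h at 37 °C under 5% O2 with compounds in a titration, 29 uM to 0.5 nM final. Growth read as SYBR Green-1 fluorescence after ~16 h lysis; artesunate 300 nM as positive control.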
Potency is read from the fitted curve at half-maximal effect.

SMILES | Potency
Clc1ccc2c(NCc3ccccn3)ccnc2c1 | 2.11 µM (active)
CCc1ccc(N2CC(c3noc(-c4nccc5ccccc45)n3)CC2=O)cc1 (centres undefined) | inactive
CC(C)C(=O)OCC(=O)[C@@]12O[C@H](C3CCCCC3)O[C@@H]1C[C@H]1[C@@H]3CCC4=CC(=O)C=C[C@]4(C)[C@H]3[C@@H](O)C[C@@]12C | 2.66 µM (active)
O=C(Nc1nccs1)C1c2ccccc2C(=O)N(C2CCCC2)C12CCCC2 (centres undefined) | 4.22 µM (active)
COC(=O)[C@H](Cc1ccc(OC)cc1)NC(=O)[C@H]1CN(C(=O)c2ccc(N(C)C)cc2)CCN1C(=O)c1cccs1 | 0.188 µM (active)
COc1ccccc1C(=O)NC1CCCN(c2cc(-c3ccc(F)cc3)[nH]n2)C1 (centres undefined) | inactive
CCN(CC)C(=O)C[C@@H]1c2nc(NC(=O)c3cccc(F)c3)sc2C[C@@H]2[C@](C)(CO)[C@H](O)CC[C@]21C | 9.44 µM (active)
COc1ccc(-c2cc3c(=O)n(CCNC(=O)c4cc(OC)cc(OC)c4)ccn3n2)cc1 | inactive
COc1cncc(Nc2cnc3ccc(-c4ccc(F)cc4)nn23)c1 | 3.06 µM (active)
CCOc1nc(N=C(N)N)nc2c(C)cccc12 | 10.6 µM (active)
Cc1noc(C)c1-c1cc2cc(CN(C)C)oc2c(NCc2cccnc2)n1 | 1.22 µM (active)
O=C1COc2ccc(-c3ccsc3)nc2CN1 | inactive
O=C(CCC1CCCC1)N1CC(c2nnc(-c3ccncc3)o2)C2(CCOCC2)C1 (centres undefined) | inactive
O=C(Cn1ccn2nc(-c3ccc(F)cc3)c(CO)c2c1=O)Nc1ccc(Cl)cc1F | inactive
COc1ccc(CCN2CCC(Nc3nc4ccccc4n3Cc3ccc(F)cc3)CC2)cc1 | 2.37 µM (active)
COc1cc2nc(N3CCN(c4cc(C)ccc4C)CC3)nc(N)c2cc1OC | 6.68 µM (active)
Cc1ccc(C)c(CN2C(=O)c3ccccc3S(=O)(=O)c3ccc(C(=O)N4CCCCCC4)cc32)c1 | inactive
CCC(=O)N(C1CCOCC1)C1CCN(Cc2cccc(Cl)c2)CC1 | inactive
Cc1ccc(NC(=O)c2cnc(-c3ccccc3)nc2-c2ccncc2)c(Br)c1 | 9.44 µM (active)
COc1ccc(CCN2CC(C(=O)N3CCC(CO)CC3)CCC2=O)cc1 (centres undefined) | inactive
c1ccc(CCNc2nc(-c3ccccn3)nc3ccccc23)cc1 | 4.73 µM (active)
CC(C)c1nc2c(c(-c3ccc(O)cc3)n1)CN(Cc1cccc(F)c1)CC2 | 9.44 µM (active)
CCCn1nnc(NC(=S)NC(=O)Cc2ccccc2)n1 | inactive

SMILES | Potency
CCCc1cc(=O)oc2cc(C)cc(OCC(=O)Nc3cccnc3)c12 | 0.531 µM (active)
Cc1cccc(OCCc2noc(C3CCN(C(=O)c4n[nH]c(=O)c5ccccc45)C3)n2)c1 (centres undefined) | inactive
COc1ccc(C(=O)N2CCC(Cc3nc(-c4ccccc4)n[nH]3)CC2)cc1OC | inactive
CCN1CCN(Cc2ccc(NC(=O)c3cc(NC(=O)c4cc(-c5ccc(OC)cc5)n[nH]4)cc(OC)c3)cc2C(F)(F)F)CC1 | 0.168 µM (active)
O=C1CCC2(CCCO2)CCN1Cc1ccccc1 (centres undefined) | inactive
CCOC(=O)c1sc(NC(=O)C2c3ccccc3Oc3ccccc32)c(C(=O)OCC)c1C | 2.66 µM (active)
N#Cc1ccccc1CN1CCC([C@@H]2CNC[C@H]2CO)CC1 | inactive
Cc1oc(C(C)C)cc1C(=O)N1CC[C@](C)(O)[C@@H](O)C1 | inactive
Cc1noc(C)c1COC(=O)/C=C/c1ccc(Cl)cc1 | inactive
O=C(Nc1cc(C(F)(F)F)cc(C(F)(F)F)c1)Nc1cnn(-c2ccc([N+](=O)[O-])cc2)c1C(F)(F)F | 6.68 µM (active)
CCOC(=O)c1c(NC(=O)CSc2nc3ccccc3c(=O)n2-c2ccccc2)sc(C(C)=O)c1C | 13.3 µM (active)
COC(=O)C1=C(C)Nc2nnnn2C1c1ccccc1Cl (centres undefined) | inactive
O=C(c1cc(-c2ccccc2)n[nH]1)N1CCCC(Cc2noc(-c3cnccn3)n2)C1 (centres undefined) | inactive
O=C(NCCN1CCCC1)C1CN(S(=O)(=O)c2cccs2)CC12CCCCC2 (centres undefined) | 13.3 µM (active)
CC(C)(C)OC(=O)N1CCC(c2c(C(=O)NCCN3CCC(Cc4ccccc4)CC3)cnn2-c2ccc(F)cc2)CC1 | 5.31 µM (active)
COc1ccc(C2c3ccc(O)cc3Oc3ncn4nc(-c5ccncc5)nc4c32)cc1OC (centres undefined) | 15 µM (active)
CN1C(=O)C2(c3ccccc31)N(C)CC(c1ccccc1)C21SC(=S)N(Cc2ccco2)C1=O (centres undefined) | 13.3 µM (active)
CCC(=O)N1CCc2cc(S(=O)(=O)NCCC(=O)Nc3ccc(OC)c(Cl)c3)ccc21 | inactive
COc1ccc(-c2nc3c(c(SCc4ccc(Br)cc4)n2)Cc2c(CO)cnc(C)c2O3)cc1 | 0.0668 µM (active)
Cc1ccc(C2=CC(c3ccc(Cl)cc3)n3nc(-c4ccc(C)cc4)nc3N2)cc1 (centres undefined) | 1.68 µM (active)
Cc1ccc(C)c(N2CCN(CCCNC(=O)c3cnn(-c4ccc(F)cc4)c3C3CCN(C(=O)OC(C)(C)C)CC3)CC2)c1 | 2.66 µM (active)
CCC(=O)N1CCN(C2CCN(Cc3ccccn3)C2=O)CC1 (centres undefined) | inactive
Cc1noc(C)c1-c1cc2c(cc(-c3ccccc3)n2C)c(-c2cccnc2)n1 | 10.9 µM (active)

SMILES | Potency
COc1ccc(-c2cc3c(=O)n(CCNC(=O)c4ccc(OC)cc4OC)ccn3n2)cc1 | inactive
O=C(Nc1ccc2c(N3CCOCC3)ncnc2c1)c1cccc(Cl)c1 | 4.73 µM (active)
CN(Cc1cc(-c2cccnc2)no1)C(=O)C1COc2ccccc2C1 (centres undefined) | inactive
Cc1cccc(Cn2nnc(C(=O)Nc3cc(C)ccc3C)c2N)c1 | inactive
CCn1ncc(Br)c1C(=O)Nc1sc2c(c1C(N)=O)CCC2 | inactive
CC(C)(C)C1CCc2[nH]c3ccccc3c(=O)c2C1 (centres undefined) | 1.88 µM (active)
O=S(=O)(c1ccc(F)cc1)N1CCN(C(=S)NCCc2ccccc2)CC1 | 5.96 µM (active)
CCCn1c(SCC(=O)Nc2cc(Cl)ccc2Cl)n[nH]c1=O | 5.31 µM (active)
Cc1cccc(-c2cc3nc(C)c(C)c(NCCCn4ccnc4)n3n2)c1 | 5.31 µM (active)
CC1=C[C@@H](CNS(C)(=O)=O)[C@H](C(C)C)C[C@H]1Cc1nnc(-c2ccccc2F)o1 | inactive
O=C(CC1CCN(C(=O)c2cccs2)C1)NCc1ccccc1 (centres undefined) | inactive
CC1Cc2nc(SCC(=O)Nc3ccc4c(c3)OCO4)n(-c3ccc(F)cc3)c(=O)c2S1 (centres undefined) | 2.99 µM (active)
O=C(Nc1cccc(-c2nc3ccccc3[nH]2)c1)c1ccc(C(=O)Nc2cccc(-c3nc4ccccc4[nH]3)c2)cc1 | 2.66 µM (active)
Cc1c(C#N)c2ccccc2n1CCOc1ccccc1F | 1.68 µM (active)
Cc1ccc2[nH]c(-c3ccccc3)cc(=O)c2c1 | 4.73 µM (active)
CCOc1ccc(-c2cc3c(=O)n(CCNC(=O)c4ccccc4OC)ccn3n2)cc1 | inactive
c1ccc(CCc2nc3nccc(-c4ccc5c(c4)OCCCO5)n3n2)cc1 | inactive
CC(C)(C)OC(=O)N1CCC(c2c(C(=O)NCCN3CCc4ccccc4C3)cnn2-c2ccc(F)cc2F)CC1 | 5.31 µM (active)
CCc1cccc(-n2c(=O)c3cccnc3n2CC(=O)NCc2ccccc2)c1 | 1.68 µM (active)
COc1cccc(C2C(C(=O)Nc3ccc(C)cc3C)=C(C)Nc3c(C(=O)Nc4ccccc4)cnn32)c1 (centres undefined) | 2.11 µM (active)
CCCn1c2c(c(=N)c3c1CCC3)CCC2 | 13.3 µM (active)
Cc1ccc(S(=O)(=O)N2CC3CCCC2C3)cc1 (centres undefined) | inactive
OCc1ccc(CN2CCCC(CCc3c(F)cccc3F)C2)o1 (centres undefined) | 4.22 µM (active)

SMILES | Potency
CCOc1ccc(-n2c(SCC(N)=O)nc3sc4c(c3c2=O)CCN(C)C4)cc1 | 15 µM (active)
CC(C)(C)c1ccc(C(=O)N2CCCC(c3nc4c(nnn4Cc4cccc(F)c4)c(=O)[nH]3)C2)cc1 (centres undefined) | 16.8 µM (active)
COCCCNC(=O)C(NC(=O)c1ccc(OC)cc1)C1CCN(C(=O)c2cccc(OC)c2)CC1 (centres undefined) | inactive
CCCCCCNC(=O)Cc1csc2nc(C)c(-c3cc(C)n(-c4cccc(C)c4)n3)c(=O)n12 | 15 µM (active)
COc1cc2nc(NCc3ccccc3)n3nc(-c4ccccc4)nc3c2cc1OC | 0.422 µM (active)
Cc1ccc(-c2nnc3ccc(-c4ccoc4)nn23)nc1 | inactive
CC1=C(C(=O)Nc2ccc(C)cc2C)C(c2ccc(Br)cc2)n2ncc(C(=O)Nc3cccc(C)c3)c2N1 (centres undefined) | 3.35 µM (active)
COc1ccccc1NC(=O)Cn1cccc1-c1nc(-c2ccc(F)cc2)no1 | inactive
COc1cc(NC2CCCCC2O)c2nc(-c3ccc(Cl)cc3)ccc2c1 (centres undefined) | 5.31 µM (active)
O=C1NC2(CCN(Cc3ccc(OC(F)(F)F)cc3)C2)OCc2ccccc21 (centres undefined) | inactive
CCCN(CC1CCOC1)S(=O)(=O)c1ccc(C)c(C)c1 (centres undefined) | inactive
Cc1cccc(NC(=O)Cn2c(C)c(C#N)c3ccccc32)c1C | 5.96 µM (active)
COc1ccc(S(=O)(=O)N2CCN(C(=S)NCC3CCCO3)CC2)cc1OC (centres undefined) | 6.68 µM (active)
COc1ccc(CN(C)C2CCc3nn(C)c(=O)n3CC2)cc1Cn1cccn1 (centres undefined) | inactive
CCn1cc(S(=O)(=O)N2CCCOCCNC(=O)[C@@H]3CCC[C@@H]32)cn1 | inactive
COc1cccc(/C=C/C(=O)Nc2ccc3nc(N4CCN(C)CC4)cc(C)c3c2)c1OC | 5.96 µM (active)
COC(=O)[C@H](Cc1ccc(OC)cc1)NC(=O)[C@H]1CN(C(=O)Nc2ccccc2)CCN1C(=O)NC(C)C | inactive
CCN1CCN(Cc2c(O)ccc3c(=O)c(Oc4ccccc4Cl)c(C(F)(F)F)oc23)CC1 | 0.596 µM (active)
CC(C)c1ccc(CC(=O)N2CCCc3ncc(C(=O)Nc4cccnc4)cc32)cc1 | 0.863 µM (active)
CCCc1nc2ccc(NC(=O)c3cccs3)cc2c(=O)n1Cc1ccc(Cl)cc1 | 8.41 µM (active)

Reference: PubChem BioAssay AID1347416 (National Center for Advancing Translational Sciences (NCATS), 2020)
